# PI4K2A block: qHTS for small molecular inhibitors of PI4K2A | Phosphatidylinositol 4-kinase type 2-alpha (Homo sapiens), Q9BTU6 | purified PI4K2A, ADP-Glo luminescence, 1 h; active compounds read low | activity change, negative = inhibition, % at 76.9 µM | 0.13% of 420,000 active; in the data active means activity change below about -50%; inconclusive means mostly about -30% to -49%;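 further: -100% = wells without enzyme as full effect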
# Target sequence (Q9BTU6 whole entry, looked up): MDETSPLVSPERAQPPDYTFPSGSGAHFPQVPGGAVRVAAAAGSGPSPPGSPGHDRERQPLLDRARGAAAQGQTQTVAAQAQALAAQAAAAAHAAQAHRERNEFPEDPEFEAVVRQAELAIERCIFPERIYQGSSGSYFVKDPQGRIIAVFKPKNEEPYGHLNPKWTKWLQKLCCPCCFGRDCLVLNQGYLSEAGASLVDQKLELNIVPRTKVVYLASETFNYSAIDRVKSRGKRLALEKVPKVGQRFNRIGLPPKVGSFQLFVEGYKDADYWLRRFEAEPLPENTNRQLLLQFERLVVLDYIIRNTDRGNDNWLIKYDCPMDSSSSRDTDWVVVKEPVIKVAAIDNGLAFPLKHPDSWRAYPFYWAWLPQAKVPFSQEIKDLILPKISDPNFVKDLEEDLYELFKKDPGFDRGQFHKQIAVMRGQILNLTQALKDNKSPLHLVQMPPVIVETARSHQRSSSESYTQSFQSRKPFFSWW
#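 Compounds are screened against recombinant PI4K2A using PI as substrate and ATP, the latter dispensed at 300 microM. Reactions run one hour at ambient temperature before ADP-Glo detection; full inhibition defined by wells lacking enzyme.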
# Giardia killer: Small Molecules that selectively kill Giardia lamblia: qHTS. activity change, % at 7.66 µM, hits read low. AID 540267, 2011. 0.15% of 340,000 active. Giardia lamblia trophozoite viability; in the data active means activity change below about -80%; inconclusive means between about -30% and that limit;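 further: parasites exposed to compound for two days anaerobically before the ATP read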
#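 Giardia trophozoites, 100 cells per well, were exposed to compounds for 48 hrs at 37 deg C under anaerobic conditions; viability was then read as ATP content by bioluminescence after 15-30 min at room temperature.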
# KB-V1 cytotox: qHTS assay for MDR1-selective chemotherapeutics: Primary screen using the drug-selected MDR subline cells KB-V1 | KB-V1 MDR cells viability, CellTiter-Glo, 72 h | Potency, µM (titrated, usually from 46.1 µM), hits mostly cytotoxic | 3.4% of 400,000 active | AID 1347076, 2019; further: potency means the concentration at half of the fitted maximal effect; nearly all actives have a fitted effect of over 60% in size
#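 Luminescent ATP read-out (CellTiter-Glo, 10 min) measures survival of drug-selected KB-V1 MDR cells after 72 h, 37 degrees C compound exposure. Medium: phenol-red-free DMEM, 10% FBS. Values from fitted concentration-response curves.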
# A549 viability: Nrf2 qHTS screen for inhibitors: counterscreen for cytotoxicity | A549 ARE-Fluc cells, CellTiter-Fluor viability, 18-24 h | Potency, µM (titrated, usually from 46 µM), without a hit: at the top dose activity change, negative = cytotoxicity, actives largely listed as inhibitors | 0.16% of 390,000 active | AID 504648, 2011; further: potency means the concentration at half of the fitted maximal effect
#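 A549 ARE-Fluc cells in 5% FBS OPTI-MEM, 5000 cells/well, rested 2 h then exposed to compounds in concentration-response for 18-24 h at 37 °C. Viability by CellTiter-Fluor fluorescence (Ex 405/Em 525) after 30 min; luciferase luminescence (BugLite, 15 min, RT) read afterwards.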
# KB-3-1 cytotox: qHTS assay for MDR1-selective chemotherapeutics: Primary screen using the parental adenocarcinoma cell KB-3-1. KB-3-1 viability, CellTiter-Glo ATP luminescence, 72 h. Potency, µM (doses to about 46.1 µM), usual class: cytotoxic. 1.4% of 400,000 active. AID 1347075, 2019; further: potency means the concentration at half of the fitted maximal effect; nearly all actives have a fitted effect of over 60% in size
#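 Multi-concentration cytotoxicity screen in KB-3-1 cells grown in DMEM lacking phenol red with 10% FBS. After 72 h at 37 °C with compound, ATP-dependent luminescence was recorded.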
# Nrf2 block: Nrf2 qHTS screen for inhibitors. A549 ARE-Fluc reporter, luciferase luminescence, 18-24 h. Potency, µM (series often up to 46 µM), for inactives: at the top dose activity change, negative = inhibition, most hits filed as inhibitors. 2.1% of 360,000 active; further: potency means the concentration at half of the fitted maximal effect; nearly all actives have a fitted effect of over 60% in size
#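 Cells were seeded and rested 2 h, then exposed to compounds for 18-24 h. CellTiter-Fluor was read first as a viability measure. BugLite was added 15 min before the final luminescent read of ARE-luciferase activity in A549 cells.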
# Starred values were filed as active, the others as inactive; i = inactive; ? = inconclusive; / = no result given; ! = not active in a repeat. Rows were chosen to be rich in hits. Some 5.7% of all compounds tested hit in one or more screens of this group. Unless noted, the call rests on the fitted dose curve; in most records, active means well fitted curve in the direction sought with a large enough effect; inconclusive means small, poorly fitted or top-dose-only effect, or another doubt; inactive means no such curve, though single readings can be large; an effect the other way counts as inactive or inconclusive. Unless noted, on the % scale 0 is the no-effect control and ±100 the full control effect.
SMILES,PI4K2A block,Giardia killer,KB-V1 cytotox,A549 viability,KB-3-1 cytotox,Nrf2 block
CCS(=O)(=O)Nc1ccc(C2=NN(C(=O)c3ccco3)C(c3ccco3)C2)cc1 (stereo not drawn),3,-3,?,-27%,3.7µM*,4%
O=C(C[n+]1ccncc1)c1ccccc1,0,3,i,0%,i,-1%
Cn1c(-c2ccc(Br)o2)nc2ccccc21,-56*,?,?,5%,26µM*!,?
O=C(O)c1ccccc1C(=O)Nc1ccc(Oc2ccccc2)cc1,-4,-4,i,-4%,i,-2%
CCOC(=O)CN(Cc1ccccc1)S(=O)(=O)c1ccc(NC(C)=O)cc1,4,-5,15µM*,-2%,i,/
Fc1ccc(CNC(=S)Nc2cccc(C(F)(F)F)c2)cc1,1,-12,21µM*,10%,?,-28%
N#C/C(=C\c1cccn1-c1ccccc1)C(=O)NC1CCCCC1,8,3,4.6µM*,2%,5.8µM*,-7%
O=C(NCc1cccnc1)NC1(C(F)(F)F)Oc2ccc(Cl)cc2O1 (stereo not drawn),-9,-11,3.3µM*,-4%,?,18%
Cc1ccc(NC(=O)CN2CCSc3ccc(S(=O)(=O)N4CCCC4)cc32)cc1,-2,/,12µM*,?,i,/
OCC1OC(n2cnc3c(NO)ncnc32)C(O)C1O (stereo not drawn),/,-4,i,-3%,?,19%
Cc1ccc(NC(=O)N2CCC(N(C)CCC(C)C)CC2)cc1F,1,/,/,/,/,/
CCOC(=O)C1CCN(C(=O)c2ccc(C)o2)CC1,2,16,i,3%,i,-2%
CCOC(=O)/C(=N\Nc1ccccc1)P(=O)(c1ccccc1)c1ccccc1,3,-12,12µM*,1%,i,-7%
CCC(=O)Nc1ccc2nc(SCCOc3ccc(C)cc3OC)sc2c1,3,/,i,-2%,i,?
O=C(Nc1nc(Cc2ccccc2)c(-c2ccccc2)n1Cc1ccccc1)c1ccccc1,1,/,/,/,/,/
Cc1ncc([N+](=O)[O-])n1CCOC(=O)c1ccc(Cl)cc1Cl,-2,?,i,9%,i,?
CCN1CCN(c2nc(Nc3cccc(C)c3)nc(N)c2[N+](=O)[O-])CC1,0,3,4.1µM*,-15%,i,4%
O=C1C(Br)=C(c2ccccc2)C(c2ccccc2)=C1c1ccccc1,2,20,?,13%,6.5µM*,-10%
CC(=NNC(=S)N1CCCCCC1)c1cccc2cccnc12,1,-2,3.7µM*,?,?,?
COc1ccc(NC(=O)CCSc2nc(-c3ccco3)cc(C(F)(F)F)n2)cc1OC,1,/,i,-10%,i,-8%
COc1ccc(CCC(=O)Nc2cccc(S(=O)(=O)N3CCCCCC3)c2)cc1OC,2,5,i,?,i,?
O=C(CCCN1C(=O)/C(=C/c2ccc3c(c2)OCO3)SC1=S)Nc1cccc(C(=O)O)c1,-4,-10,i,6%,i,10µM*
CCCC(=O)NC(c1ccc(Cl)cc1Cl)c1ccc2cccnc2c1O (stereo not drawn),2,-9,i,-18%,?,23µM*
N#Cc1nc(N2CCCCC2)nc(N2CCOCC2)n1,15,-10,i,-7%,i,?
COc1ccc(C(=O)CCc2ccc(OC)c(OC)c2)cc1,2,4,i,-15%,?,-18%
COc1ccc(Cn2c(C(=O)O)c(CNCCc3ccccc3Cl)c3ccc(C)cc32)cc1,1,/,?,?,?,?
